# Results taken from the supplement of paper PMC12636033.
# ± gives the standard deviation of the averaged measurements. Over roughly 33,000 sequences, “E-score (rank enrichment, -0.5 to 0.5)” has its median near -0.0068; the highest 2% begin near 0.24. This is one part of a sample in which the highest values are shown more often than they occur.
# Tested on: muMax20 (Max(13-93) K31hArg/K57hArg, M65Nle)
# Experiment: PBM 8-mer E-score (E-score (rank enrichment, -0.5 to 0.5)); higher = stronger preferential binding
# Experimental: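 Protein binding microarray (universal PBM chip covering all 10-mers in fixed probe flanks) with chemically synthesized human Max(13-93) bHLH-LZ analogs (not full-length Max) bearing noncanonical residues (hArg, Tha, Aib, Nle at 65) and aromatic Cys staples. Read-out per 8-mer (and its reverse complement): E-score (rank-based enrichment, -0.5 to 0.5) and Z-score of median probe intensity.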
row,Sequence,PBM 8-mer E-score
1,GAAGAGTC,0.089 ± 0.11
2,AGTAATCA,0.109 ± 0.12
3,TATGCCCA,-0.151 ± 0.043
4,CAATCATC,-0.0452 ± 0.15
5,AAAAGATG,0.263 ± 0.086
6,AATTATAT,0.147 ± 0.044
7,CAAAAATA,0.176 ± 0.0026
8,AACTGGGT,-0.078 ± 0.061
9,AAGCGAAC,-0.038 ± 0.12
10,GCACATGA,0.256 ± 0.095
11,GTTGAACA,0.031 ± 0.035
12,CCAATGAG,-0.095 ± 0.001
13,CACCGCTG,-0.316 ± 0.09
14,CCAATAAA,0.266 ± 0.026
15,AACTCAGT,-0.0615 ± 0.032
16,CATTTTAC,0.188 ± 0.026
17,GCCTCGAC,-0.225 ± 0.022
18,AAGGCCGT,0.278 ± 0.095
19,AAACATGT,0.331 ± 0.04
20,GAATAAAA,0.0698 ± 0.033
21,CAATGGTA,0.0785 ± 0.022
22,ACGATGCC,-0.151 ± 0.016
23,GCGGCTGA,-0.177 ± 0.019
24,CTTTATTC,0.0219 ± 0.12
25,GCCCCTAA,-0.0669 ± 0.16

row,Sequence,PBM 8-mer E-score
1,AGCGATTG,-0.152 ± 0.033
2,ACAAGGGT,0.0627 ± 0.11
3,CGATGCAG,-0.0636 ± 0.022
4,ACTGATGG,-0.0638 ± 0.09
5,CTCTCTCA,-0.0954 ± 0.052
6,ACAAAGCG,0.0741 ± 0.0089
7,ATCTCAGC,-0.206 ± 0.11
8,GCATGCAA,0.147 ± 0.034
9,CTCCAAGC,-0.018 ± 0.00052
10,CAGGCTGG,-0.172 ± 0.05
11,ATAGAAAT,0.15 ± 0.089
12,AACATACA,0.252 ± 0.0071
13,GATATGTA,0.103 ± 0.057
14,ATACAACG,0.203 ± 0.026
15,CGGTTCAC,-0.245 ± 0.053
16,AGTGTATC,0.123 ± 0.049
17,AAACATGA,0.169 ± 0.031
18,GGCCCTAA,0.0586 ± 0.04
19,TTGTAAAA,0.24 ± 0.053
20,AGGCGCAA,-0.0721 ± 0.067
21,TCATGTAA,0.112 ± 0.08
22,ATAAATAG,0.167 ± 0.075
23,GCGGAGCA,-0.239 ± 0.06
24,AGAGTAAG,0.117 ± 0.059
25,TCATAGCA,0.108 ± 0.0018

row,Sequence,PBM 8-mer E-score
1,ATATAAAA,0.317 ± 0.064
2,CCTAAATA,0.123 ± 0.022
3,ATATACGA,0.247 ± 0.017
4,CACGCGTG,0.314 ± 0.11
5,GACGTGAC,0.0637 ± 0.034
6,AATATGTA,0.124 ± 0.0062
7,CGCCGACC,-0.14 ± 0.057
8,ATATATTA,0.225 ± 0.056
9,ACGTGCGC,0.241 ± 0.014
10,ATCTGACG,-0.0395 ± 0.07
11,CGTATACA,0.216 ± 0.049
12,AATATGGC,0.24 ± 0.07
13,ATATACTC,0.128 ± 0.077
14,ACGTTTGG,-0.00749 ± 0.048
15,ATGGATAA,0.163 ± 0.05
16,CGTACACG,0.212 ± 0.059
17,AAGCATGT,0.218 ± 0.064
18,CGAGTAAA,0.0289 ± 0.1
19,ATGCCAAA,0.111 ± 0.027
20,CAAAACTA,0.132 ± 0.15
21,AGAGAACC,-0.143 ± 0.11
22,CCGGCCGC,-0.23 ± 0.0085
23,GTTAGTTA,0.251 ± 0.048
24,CTTGAAAA,0.117 ± 0.035
25,CCCCACCC,0.165 ± 0.027

row,Sequence,PBM 8-mer E-score
1,GTCATAAA,0.193 ± 0.01
2,AAACTAAC,0.121 ± 0.026
3,GTTTTGTA,0.254 ± 0.012
4,CATGGTCG,0.0286 ± 0.039
5,CTGTATTA,0.129 ± 0.013
6,CGCAGTGC,-0.12 ± 0.2
7,GTGCATCA,0.145 ± 0.039
8,AAATGGTA,0.238 ± 0.096
9,CCAGCTGC,-0.272 ± 0.12
10,ACCAGTTG,-0.0933 ± 0.12
11,ATAAAGTG,0.0933 ± 0.062
12,ATTGCTGG,-0.0565 ± 0.13
13,AAAAACGT,0.249 ± 0.0044
14,ATCTTGAG,0.251 ± 0.011
15,TAGTAACA,0.239 ± 0.066
16,ATAAAAAT,0.221 ± 0.025
17,ATTCACAA,0.247 ± 0.032
18,GAAATACA,0.132 ± 0.063
19,CAGTAGAC,-0.021 ± 0.044
20,ACAACCAT,0.29 ± 0.03
21,AAAAGTAA,0.12 ± 0.033
22,AAATTGTA,0.282 ± 0.017
23,ACATGCAA,0.16 ± 0.046
24,CCCTTAGC,-0.0766 ± 0.14
25,ATATATTC,0.201 ± 0.041

row,Sequence,PBM 8-mer E-score
1,CTAATGTA,0.1481 ± 0.0014
2,ACATATGC,0.105 ± 0.011
3,CGATGCGA,-0.117 ± 0.088
4,AGGGGTAG,0.123 ± 0.011
5,AATCACAG,-0.113 ± 0.046
6,CATGTGTA,0.332 ± 0.054
7,CCTTGTAG,-0.0398 ± 0.016
8,AAAAGCAC,0.162 ± 0.061
9,AATTATAA,0.189 ± 0.036
10,CACTCGCG,-0.0815 ± 0.047
11,GGGCTTGA,-0.165 ± 0.025
12,AAATTGAC,-0.0252 ± 0.075
13,CCATATAA,0.225 ± 0.044
14,CATGCATC,0.0441 ± 0.017
15,GTTCACAA,-0.0567 ± 0.038
16,CAAATGTA,0.195 ± 0.11
17,AGTAGGAC,0.103 ± 0.047
18,ATTAAAAG,0.119 ± 0.073
19,TAAGGGAA,0.0705 ± 0.073
20,CAAGCATG,0.134 ± 0.038
21,AGCATAAA,0.158 ± 0.013
22,CCATGTGC,0.265 ± 0.12
23,CATGAATG,0.126 ± 0.15
24,AATAATAT,0.244 ± 0.011
25,ACGTGCCG,0.207 ± 0.098

row,Sequence,PBM 8-mer E-score
1,ATACGATA,0.244 ± 0.053
2,ACACGAAC,0.122 ± 0.011
3,AGGGAACC,-0.237 ± 0.012
4,AAACATAA,0.246 ± 0.1
5,GGGCCACA,-0.0874 ± 0.078
6,GCATGTAC,0.15 ± 0.081
7,ATGCGGAG,0.00298 ± 0.056
8,AAGTAGAT,0.0944 ± 0.081
9,ATAATATC,0.257 ± 0.035
10,CAATCACA,0.122 ± 0.095
11,ACATGAAT,0.24 ± 0.04
12,GGAACAAA,0.171 ± 0.014
13,GAACGGAA,-0.0438 ± 0.095
14,CACGATAA,0.17 ± 0.024
15,ACGTGTCG,0.237 ± 0.075
16,ACCAATTG,0.211 ± 0.013
17,CACCCCTC,0.11 ± 0.013
18,AACGTGCA,0.225 ± 0.0061
19,ACATGTAG,0.255 ± 0.05
20,CAGAACTA,-0.169 ± 0.18
21,GGGAACAA,0.144 ± 0.0098
22,AATTAATT,0.213 ± 0.015
23,CAGATCCG,-0.166 ± 0.073
24,AAACTTGC,0.203 ± 0.058
25,GTTTTCGA,-0.0225 ± 0.1

row,Sequence,PBM 8-mer E-score
1,ATAATAGA,0.0729 ± 0.052
2,ACGCCATA,0.0949 ± 0.073
3,GTACAAAA,0.2859 ± 0.0025
4,AATATAAT,0.156 ± 0.065
5,CAAGTATA,0.187 ± 0.011
6,CTTGTTTA,0.0457 ± 0.0082
7,AATATTAC,0.281 ± 0.066
8,AATAATAC,0.16 ± 0.018
9,ACGTGGAG,0.245 ± 0.14
10,AAGTCACT,0.24 ± 0.12
11,TCTCGACA,-0.0258 ± 0.011
12,ACCTATAT,0.265 ± 0.0044
13,CAATTTGA,0.246 ± 0.051
14,GCAAATCA,-0.0323 ± 0.096
15,AAAACGGC,0.3 ± 0.099
16,AGCTCCTA,-0.251 ± 0.015
17,AATCCTGA,-0.167 ± 0.053
18,CACATGGA,0.238 ± 0.15
19,AATGCATG,0.237 ± 0.073
20,GAAAAAAC,0.178 ± 0.042
21,ATGGTCGG,0.12 ± 0.014
22,ATATACTA,0.3084 ± 0.0014
23,GAAACATC,0.0279 ± 0.095
24,AGAACTAC,0.126 ± 0.015
25,CCGGACAC,-0.238 ± 0.079

row,Sequence,PBM 8-mer E-score
1,AAAAACGA,0.297 ± 0.0076
2,AATCTGCC,-0.0641 ± 0.019
3,ATCCTTTG,0.0245 ± 0.09
4,AGTGTAGG,0.0989 ± 0.087
5,AATAATCA,0.08847 ± 8.5e-05
6,TTACTAAA,0.123 ± 0.07
7,CATGGCAC,0.0103 ± 0.037
8,CAGATCTC,-0.176 ± 0.038
9,AACAATAC,0.319 ± 0.063
10,CTTGTATC,0.0905 ± 0.026
11,ACCCAGAC,-0.109 ± 0.007
12,ACATAGGC,0.126 ± 0.0047
13,GCGTGTCA,0.149 ± 0.2
14,GCATCAGA,0.0605 ± 0.012
15,ACCTGTTG,0.112 ± 0.12
16,GTATAGTA,0.227 ± 0.0046
17,CTCAAACA,0.079 ± 0.12
18,CGCATAAC,0.153 ± 0.039
19,AATATTGT,0.256 ± 0.006
20,AATACAAG,0.137 ± 0.0018
21,ATCTCCCA,0.0498 ± 0.043
22,TGAATCCA,0.0507 ± 0.048
23,ACGTATTA,0.25 ± 0.076
24,CGACCTGC,-0.105 ± 0.063
25,AGTTTATA,0.266 ± 0.0043

row,Sequence,PBM 8-mer E-score
1,CCCAATTC,0.249 ± 0.0091
2,AACCTAAC,0.00712 ± 0.17
3,ACTTCAAT,0.173 ± 0.027
4,ACCACATC,-0.0454 ± 0.028
5,AAAAGTAC,0.184 ± 0.042
6,CCCGAACC,-0.159 ± 0.21
7,ACATCACT,0.245 ± 0.095
8,CATGGACG,0.0146 ± 0.1
9,AAGGCGGA,-0.113 ± 0.044
10,ACTAACAC,0.0454 ± 0.029
11,GGTCCACA,-0.0698 ± 0.11
12,ATACTAGG,0.138 ± 0.032
13,CAACGGCC,-0.206 ± 0.059
14,GATGATTA,0.0475 ± 0.008
15,GTTTAATA,0.218 ± 0.022
16,TTAATTAA,0.324 ± 0.12
17,CAGCCAAG,-0.147 ± 0.066
18,ACTATTAG,-0.0835 ± 0.051
19,AACGTGGG,0.184 ± 0.14
20,CACACGTC,0.0717 ± 0.034
21,ACCTAGAT,-0.0454 ± 0.032
22,AACGTGCC,-0.0196 ± 0.033
